Experimental data as given in PubChem BioAssay (NCATS).
Several values for one entry are separate records, joined by “and”; a condition that tells them apart may be missing. Equal values may be shown once. For part of these data: Entries with a potency or affinity are not part of this list. Some compounds were tested as several samples or in several runs, with calls that do not always agree. Activity calls are given as the source filed them. How the calls were made is not given here.

Legend:
[1] = Ebola virus entry assay, blue channel fluorescence
[2] = Ebola virus entry assay, ratio channel
[3] = Ebola virus entry assay, reporter ratio channel; AC50: Channel type: primary unless noted; outcome: Channel type: primary unless noted
[4] = Ebola virus entry assay, blue channel (ratio component)

**Q.** Which AC50 [1] does the source give for `Cc1ccc(-n2nc(C(C)(C)C)cc2NC(=O)Nc2ccc(OCCN3CCOCC3)c3ccccc23)cc1` here?
**A.** 25.1 µM (active)

**Q.** What about the AC50 [2] of the same molecule?
**A.** 20 µM (active)

**Q.** And the AC50 [3]?
**A.** 20 µM (active)

**Q.** Which results are given for `CCCCCCCCCCCCCCCC[N+](C)(C)CC`?
**A.** AC50 [1]: 25.1 µM (active); AC50 [2]: 11.2 µM (active); AC50 [3]: 11.2 µM (active)

**Q.** What does the source list for `CC(C)(C)CC(C)(C)c1ccc(O)cc1`?
**A.** AC50 [1]: 20 µM (active); AC50 [2]: 17.8 µM (active) and 15.8 µM (active); AC50 [3]: 17.8 µM (active) and 15.8 µM (active)

**Q.** With `COC(=O)Nc1nc2ccc(C(=O)c3cccs3)cc2[nH]1` as the molecule, how does the AC50 [1] read?
**A.** 0.708 µM (active)

**Q.** And the AC50 [2]?
**A.** 0.708 µM (active)

**Q.** And the AC50 [3]?
**A.** 0.708 µM (active)

**Q.** What about the outcome [3] of the same molecule?
**A.** inactive [Channel type: confirmation]

**Q.** Which results are given for `O=c1oc2ccccc2c(O)c1C(CC(O)c1ccc(-c2ccc(Br)cc2)cc1)c1ccccc1` (configuration not stated)?
**A.** outcome [1]: inactive; outcome [2]: inactive; outcome [3]: inactive; outcome [4]: inactive

**Q.** With `CCCCCCC[N+](CC)(CC)CCCCc1ccc(Cl)cc1` as the molecule, how does the AC50 [1] read?
**A.** 39.8 µM (active)

**Q.** And the outcome [2]?
**A.** inactive

**Q.** And the AC50 [3]?
**A.** 39.8 µM (active)

**Q.** Which AC50 [1] does the source give for `Oc1cc(Cl)ccc1Oc1ccc(Cl)cc1Cl` here?
**A.** 15.8 µM (active)

**Q.** What about the AC50 [2] of the same molecule?
**A.** 7.08 µM (active) and 14.1 µM (active)

**Q.** And the AC50 [3]?
**A.** 7.08 µM (active) and 14.1 µM (active)

**Q.** With `O=c1[nH]c2ccccc2n1CCCN1CCC(n2c(=O)[nH]c3cc(Cl)ccc32)CC1` as the molecule, how does the AC50 [1] read?
**A.** 39.8 µM (active)

**Q.** And the AC50 [2]?
**A.** 25.1 µM (active)

**Q.** And the AC50 [3]?
**A.** 25.1 µM (active)

**Q.** Which results are given for `CC1(CN2CCC(n3c(=O)[nH]c4ccccc43)CC2)OCc2ccccc2-n2cccc21` (configuration not stated)?
**A.** AC50 [1]: 20 µM (active); AC50 [2]: 15.8 µM (active); AC50 [3]: 15.8 µM (active)

**Q.** Which outcome [1] does the source give for `CCC1(C2=NCCN2)Cc2ccccc2O1` (configuration not stated) here?
**A.** inactive

**Q.** And the outcome [2]?
**A.** inactive

**Q.** What about the outcome [3] of the same molecule?
**A.** inactive

**Q.** What about the outcome [4] of the same molecule?
**A.** inactive

**Q.** Which AC50 [1] does the source give for `CN1C[C@H](CNC(=O)OCc2ccccc2)C[C@@H]2c3cccc4c3c(cn4C)C[C@H]21` here?
**A.** 6.31 µM (active)

**Q.** And the AC50 [2]?
**A.** 3.98 µM (active)

**Q.** And the AC50 [3]?
**A.** 3.98 µM (active)

**Q.** What does the source list for `Clc1ccc(COC(Cn2ccnc2)c2ccc(Cl)cc2Cl)cc1` (configuration not stated)?
**A.** AC50 [1]: 10 µM (active); AC50 [2]: 3.55 µM (active); AC50 [3]: 3.55 µM (active)

**Q.** For `C=CC(=O)Nc1cc2c(Nc3ccc(F)c(Cl)c3)ncnc2cc1OCCCN1CCOCC1`, which AC50 [1] is on record?
**A.** 3.16 µM (active)

**Q.** What about the AC50 [2] of the same molecule?
**A.** 2.82 µM (active)

**Q.** And the AC50 [3]?
**A.** 2.82 µM (active)

**Q.** For `C#CCOC(C(=O)OCCN(C)C)(c1ccccc1)c1ccccc1`, which AC50 [1] is on record?
**A.** 12.6 µM (active)

**Q.** What about the AC50 [2] of the same molecule?
**A.** 14.1 µM (active)

**Q.** And the AC50 [3]?
**A.** 14.1 µM (active)

**Q.** With `CN1C(=S)CN=C(c2ccccc2)c2cc(Cl)ccc21` as the molecule, how does the outcome [1] read?
**A.** inactive

**Q.** And the outcome [2]?
**A.** inactive

**Q.** What about the outcome [3] of the same molecule?
**A.** inactive

**Q.** And the outcome [4]?
**A.** inactive

**Q.** Which results are given for `C=C(C)[C@H]1Cc2c(ccc3c2O[C@@H]2COc4cc(OC)c(OC)cc4[C@@H]2C3=O)O1`?
**A.** AC50 [1]: 10 µM (active); AC50 [2]: 8.91 µM (active); AC50 [3]: 8.91 µM (active)

**Q.** Which AC50 [1] does the source give for `CC(CCc1ccccc1)NC(C)C(O)c1ccc(O)cc1` (configuration not stated) here?
**A.** 35.5 µM (active)

**Q.** What about the AC50 [2] of the same molecule?
**A.** 35.5 µM (active)

**Q.** And the AC50 [3]?
**A.** 35.5 µM (active)

**Q.** Which outcome [1] does the source give for `CCn1cc(C(=O)O)c(=O)c2ccc(C)nc21` here?
**A.** inactive

**Q.** And the outcome [2]?
**A.** inactive

**Q.** What about the outcome [3] of the same molecule?
**A.** inactive

**Q.** For `COc1cc2c(N3CCN(C(=O)Nc4ccc(OC(C)C)cc4)CC3)ncnc2cc1OCCCN1CCCCC1`, which AC50 [1] is on record?
**A.** 11.2 µM (active)

**Q.** What about the AC50 [2] of the same molecule?
**A.** 10 µM (active)

**Q.** What about the AC50 [3] of the same molecule?
**A.** 10 µM (active)

**Q.** Which outcome [1] does the source give for `O=C1NCN(c2ccccc2)C12CCN(CC1COc3ccccc3O1)CC2` (configuration not stated) here?
**A.** inactive

**Q.** And the outcome [2]?
**A.** inactive

**Q.** And the outcome [3]?
**A.** inactive

**Q.** What about the outcome [4] of the same molecule?
**A.** inactive

**Q.** Which outcome [1] does the source give for `CN1CC[C@H](c2c(O)cc(O)c3c(=O)cc(-c4ccccc4Cl)oc23)[C@H](O)C1` here?
**A.** inactive

**Q.** What about the outcome [2] of the same molecule?
**A.** inactive

**Q.** What about the outcome [3] of the same molecule?
**A.** inactive

**Q.** What about the outcome [4] of the same molecule?
**A.** inactive

**Q.** For `COc1cc([C@@H]2c3cc4c(cc3[C@H](O)[C@H]3COC(=O)[C@H]23)OCO4)cc(OC)c1OC`, which AC50 [1] is on record?
**A.** 11.2 µM (active)

**Q.** And the AC50 [2]?
**A.** 5.01 µM (active)

**Q.** And the AC50 [3]?
**A.** 5.01 µM (active)
